Assay results: PubChem BioAssay (NCI)
The panel holds about 83,000 compounds, 20% with a hit somewhere; the sample as a whole holds those more often.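 Plates (96-well) were seeded with cells, treated with compound at one concentration, and incubated for 48 hours before percent growth was determined.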 Active and inactive are the calls of the source. The calls were made as follows: active = growth percent below 10; inactive = the rest.

test system: SNB-19 CNS; experiment: NCI-60 one-dose screen, 48 h (100 = growth as untreated, 0 = no growth, -100 = all killed); details: 10 µM unless noted

SMILES | growth
CC(CO)(CO)C(=O)O | 105% (inactive)
O=C(O)Cc1cccc2ccccc12 | 116% (inactive)
O=c1[nH]c(=O)c2cc(Cl)cc(Cl)c2[nH]1 | 95% (inactive)
C=CCC(OC(C)=O)c1ccc(OC)c(OC)c1 (centres undefined) | 109% (inactive)
C=CCC(OC(C)=O)c1ccc(C(C)C)cc1 (centres undefined) | 101% (inactive)
COC(=O)Cc1cc(COC(C)=O)ccc1C | 113% (inactive)
CCCCCCCCCCCCCCCCCC(=O)NCCNC(=O)CCCCCCCCCCCCCCCCC | 108% (inactive)
CC(=O)c1cccc(N(C)S(=O)(=O)c2ccc(C)cc2)c1 | 96.8% (inactive)
N#CC1(O)CCCCC1 | 108% (inactive)
CC(=O)OC(C)c1cccc(C#N)c1 (centres undefined) | 105% (inactive)
CCN(C(C)=O)c1ccc([N+](=O)[O-])cc1 | 101% (inactive)
CC(C)=CCC[C@@H](C)[C@H]1CC[C@@]2(C)C3=C(CC[C@]12C)[C@@]1(C)CC[C@H](O)C(C)(C)[C@@H]1CC3 | 105% (inactive)
CCOc1ccc(C(=O)NCC(C)C)cc1 | 99.3% (inactive)
CCOC(=O)C(C#N)=C1CCN(C)CC1 | 101% (inactive)
CCOC(C=O)OCC | 106% (inactive)
Cc1nc(O)cc(=O)[nH]1 | 109% (inactive)
COC1OC(C(O)C(O)CO)C(O)C(O)C1O (centres undefined) | 105% (inactive)
O=C(Nc1ccccc1)c1ccco1 | 107% (inactive)
NC(=O)OCCO | 108% (inactive)

SMILES | growth
CC(=O)c1ccc(C)cc1 | 109% (inactive)
O=C(CC(CC(=O)c1ccccc1)c1ccccn1)c1ccccc1 | 93.3% (inactive)
ON1CCCC1 | 103% (inactive)
CC(=O)c1cccc(NS(=O)(=O)c2ccc(C)cc2)c1 | 90% (inactive)
CC(=O)NC(CCc1ccc(Cl)c(Cl)c1)c1cccc(O)c(=O)c1 (centres undefined) | 23.7% (inactive)
O=S(=O)(OCCOS(=O)(=O)c1ccccc1)c1ccccc1 | 104% (inactive)
Cc1cccc2ccccc12 | 103% (inactive)
O=C(OC1CCCC1)c1ccccc1Cl | 105% (inactive)
N#CCCN1C(=O)CCC1C(=O)O (centres undefined) | 101% (inactive)
CCOC(=O)C(CCC#N)(CCC#N)C(=O)OCC | 100% (inactive)
Cc1ccc(OC(=O)c2ccccc2)cc1 | 109% (inactive)
O=C1NC(=O)C(c2ccccc2)O1 (centres undefined) | 109% (inactive)
O=C(CCl)Oc1ccc([N+](=O)[O-])cc1 | 115% (inactive)
CCCCNC(=O)c1ccc(OCC)cc1 | 105% (inactive)
CC(CCC#N)(CCC#N)C(=O)c1ccccc1 | 102% (inactive)
O=[N+]([O-])c1c(Cl)ncnc1Cl | 106% (inactive)
Cc1ccc(S(=O)(=O)CCCl)cc1 | 97.1% (inactive)
Cc1ccc(NC(=O)c2ccccc2Cl)cc1 | 99% (inactive)

test system: U251 CNS; experiment: as above; details: 10 µM unless noted

SMILES | growth
CC(CO)(CO)C(=O)O | 102% (inactive)
O=C(O)Cc1cccc2ccccc12 | 95.1% (inactive)
O=c1[nH]c(=O)c2cc(Cl)cc(Cl)c2[nH]1 | 103% (inactive)
C=CCC(OC(C)=O)c1ccc(OC)c(OC)c1 (centres undefined) | 101% (inactive)
C=CCC(OC(C)=O)c1ccc(C(C)C)cc1 (centres undefined) | 122% (inactive)
COC(=O)Cc1cc(COC(C)=O)ccc1C | 109% (inactive)
CCCCCCCCCCCCCCCCCC(=O)NCCNC(=O)CCCCCCCCCCCCCCCCC | 94.5% (inactive)
CC(=O)c1cccc(N(C)S(=O)(=O)c2ccc(C)cc2)c1 | 87.4% (inactive)
N#CC1(O)CCCCC1 | 94.7% (inactive)
CC(=O)OC(C)c1cccc(C#N)c1 (centres undefined) | 99% (inactive)
CCN(C(C)=O)c1ccc([N+](=O)[O-])cc1 | 90.8% (inactive)
CC(C)=CCC[C@@H](C)[C@H]1CC[C@@]2(C)C3=C(CC[C@]12C)[C@@]1(C)CC[C@H](O)C(C)(C)[C@@H]1CC3 | 99.2% (inactive)
CCOc1ccc(C(=O)NCC(C)C)cc1 | 101% (inactive)
CCOC(=O)C(C#N)=C1CCN(C)CC1 | 104% (inactive)
CCOC(C=O)OCC | 97.4% (inactive)
Cc1nc(O)cc(=O)[nH]1 | 118% (inactive)
COC1OC(C(O)C(O)CO)C(O)C(O)C1O (centres undefined) | 98.9% (inactive)
O=C(Nc1ccccc1)c1ccco1 | 96.1% (inactive)
NC(=O)OCCO | 97.4% (inactive)

SMILES | growth
CC(=O)c1ccc(C)cc1 | 108% (inactive)
O=C(CC(CC(=O)c1ccccc1)c1ccccn1)c1ccccc1 | 99.3% (inactive)
ON1CCCC1 | 100% (inactive)
CC(=O)c1cccc(NS(=O)(=O)c2ccc(C)cc2)c1 | 61.2% (inactive)
CC(=O)NC(CCc1ccc(Cl)c(Cl)c1)c1cccc(O)c(=O)c1 (centres undefined) | 13.7% (inactive)
O=S(=O)(OCCOS(=O)(=O)c1ccccc1)c1ccccc1 | 92.6% (inactive)
Cc1cccc2ccccc12 | 102% (inactive)
O=C(OC1CCCC1)c1ccccc1Cl | 101% (inactive)
N#CCCN1C(=O)CCC1C(=O)O (centres undefined) | 101% (inactive)
CCOC(=O)C(CCC#N)(CCC#N)C(=O)OCC | 102% (inactive)
Cc1ccc(OC(=O)c2ccccc2)cc1 | 94.8% (inactive)
O=C1NC(=O)C(c2ccccc2)O1 (centres undefined) | 101% (inactive)
O=C(CCl)Oc1ccc([N+](=O)[O-])cc1 | 106% (inactive)
CCCCNC(=O)c1ccc(OCC)cc1 | 99.1% (inactive)
CC(CCC#N)(CCC#N)C(=O)c1ccccc1 | 109% (inactive)
O=[N+]([O-])c1c(Cl)ncnc1Cl | 95.9% (inactive)
Cc1ccc(S(=O)(=O)CCCl)cc1 | 101% (inactive)
Cc1ccc(NC(=O)c2ccccc2Cl)cc1 | 118% (inactive)
